# Measurements from PubChem BioAssay (NCI).
# About 83,000 compounds went through this panel and 20% of them were active in at least one assay; those are over-represented in the sample as a whole.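 How to read the values: 0–100, growth inhibition (40 = 60% inhibited); 0, no net growth; -100 to 0, cell death (-40 = 40% of starting cells died; -100 = all dead).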 Values without a mark were called inactive. The source made the active and inactive calls.
# Tested on: T-47D breast
# Assay: NCI-60 one-dose screen, 48 h (100 = growth as untreated, 0 = no growth, -100 = all killed)
# Conditions: 10 µM unless noted
# Procedure: Growth inhibition of the T-47D human tumor cell line is measured as a screen for anti-cancer activity. Cells are grown in 96 well plates and exposed to the test compound for 48 hours. Compounds are tested at a single concentration, which is 10^-5 M for most compounds. The reported endpoint is percent growth (GI% or GIPRCNT), where numbers from 0 - 100% represent growth inhibition, and numbers from -100% - 0 represent cell death. For example, a value of 40 represents 60% growth inhibition. A value of 0 means no net growth occurred over the course of the experiment. A value of -40 indicates 40% of cells at the beginning of the experiment died by the end of the experiment. A value of -100 means all cells are dead at the end of the experiment.
# NCI-60 Human Tumor Cell Lines Screen was performed using the standard one-dose NCI protocol, which is described in more detail at https://dtp.cancer.gov/discovery_development/nci-60/default.htm.
# Compounds with GIPRCNT values below 10 were considered active. Activity score was based on GIPRCNT using the following formula: […]
# Score is 0 for GIPRCNT values of 100 or above, 50 for GIPRCNT values of 0, and 100 for GIPRCNT values of -100.
row,Compound,growth
1,CCC(C)[C@H]1O[C@]2(C=C[C@@H]1C)C[C@@H]1C[C@@H](C/C=C(\C)[C@@H](OC3C[C@H](OC)C(O[C@H]4C[C@H](OC)[C@@H](O)[C@H](C)O4)[C@H](C)O3)[C@@H](C)/C=C/C=C3\CO[C@@H]4[C@H](O)C(C)=C[C@@H](C(=O)O1)[C@]34O)O2 (stereo not given in full),0.0336% (active)
2,Oc1ccc(Br)cc1CN1CCN(Cc2ccc(Cl)cc2)CC1,65.1%
3,NC(Cc1ccc2c(c1)OCO2)c1ccc2c(c1)OCO2 (stereo not given),113%
4,NC(Cc1ccc(O)cc1)C(=O)N/N=C/c1ccc(N(CCCl)CCCl)cc1 (stereo not given),79.2%
5,CC1(C)N=C(N)N=C(N)N1c1ccc(CCCCc2ccc(S(=O)(=O)F)cc2)c(Cl)c1,-0.711% (active)
6,[Br][Pb]([c]1ccccc1)([c]1ccccc1)[c]1ccccc1,-72% (active)
7,CCC1CN1P(=O)(OCCOC)N1CC1CC (stereo not given),104%
8,Cc1ccc(N)cc1[As]=[As]c1cc(N)ccc1C (stereo not given),-41.9% (active)
9,C[C@@H]1O[C@@H](O[C@H]2CC[C@@]3(C)[C@H](CCC4[C@@H]3C(O)C[C@]3(C)[C@@H](c5ccc(=O)oc5)CC[C@]43O)C2)[C@H](O)[C@H](O)[C@H]1O (stereo not given in full),-55.6% (active)
10,O=C(CCCN1CCC2(CC1)C(=O)NCN2c1ccc(F)cc1)c1ccc(F)cc1,102%
11,N#Cc1ncc(/N=C/c2ccc(N(CCCl)CCCl)cc2)s1,64.2%
12,C=CCN1C(=O)C(CC)(CCC(C)C)C(=O)NC1=S (stereo not given),113%
13,c1cnc2c(c1)ccc1ncccc12,111%
14,O=CN1N=C(c2ccccc2)CC1c1sc(N(CCCl)CCCl)nc1Cl (stereo not given),83%
15,CC1(C)CC2(CC(C)(C)c3cc(O)c(O)cc32)c2cc(O)c(O)cc21,104%
16,c1ccc([As]=[As]c2ccccc2)cc1 (stereo not given),-73.1% (active)
17,CC1([N+](=O)[O-])COP(=O)(Nc2ccc(F)cc2)OC1 (stereo not given),82.9%
18,c1ccc2nc(OCCN3CC3)ccc2c1,80.3%
19,O=C1NC(=S)NC(=O)C1=Cc1ccccc1,93.4%
20,COC(=O)C[Se]C(=O)c1ccccc1OC(C)=O,84.5%

row,Compound,growth
1,c1ccc(CCN2CCCCC2Cc2ccccc2)cc1 (stereo not given),86.2%
2,CCOc1ccc(C(O)CN(C)Cc2ccccc2)cc1Cl (stereo not given),97.1%
3,O=[N+]([O-])c1cc([N+](=O)[O-])c(Cl)c(Cl)c1Cl,-27.9% (active)
4,COC(=O)C1CC2c3ccccc3C1c1ccccc12 (stereo not given),102%
5,COc1cc[c]([Hg][Cl])cc1,-3.04% (active)
6,CC1(C)N=C(N)N=C(N)N1c1ccc(OCCCCNC(=O)Nc2cccc(S(=O)(=O)F)c2)c(Cl)c1,115%
7,O=[N+]([O-])c1ccccc1N1CCNCC1,-4.84% (active)
8,CC(C)C1c2ccc(O)cc2Oc2nc(N)c(C#N)c(N)c21 (stereo not given),87.5%
9,CCC(CC)(c1ccccc1)C(OC(N)=O)c1ccccc1 (stereo not given),82.2%
10,Cc1cc(N(CCCl)CCCl)ccc1C=Nc1ccc2ccccc2c1,5.25% (active)
11,ClCCN(CCCl)C(c1ccccc1)c1ccc(Cl)cc1 (stereo not given),103%
12,CCOc1cc(C=C(C#N)C#N)cc(Br)c1O,98.5%
13,O=C(CI)Nc1ccc(Br)cc1,26.7%
14,CC[C@H](C)[C@H](NC(=O)Nc1ccccc1)C(=O)N(C)[C@H](C[C@@H](OC(C)=O)c1nc(C(=O)N[C@@H](Cc2ccccc2)C[C@H](C)C(=O)OC)cs1)C(C)C,61.6%
15,Cc1ccc(C(=O)C2CN(C)CCC2(O)c2ccc(C)cc2)cc1 (stereo not given),102%
16,COc1ccccc1N1CCN(CCc2c[nH]c3cc4c(cc23)OCO4)CC1,83.1%
17,CC(=O)O[C@H]1C[C@H](O[C@H]2[C@@H](O)C[C@H](O[C@H]3[C@@H](O)C[C@H](O[C@H]4CC[C@@]5(C)C(CCC6C5C[C@@H](O)[C@]5(C)[C@@H](C7=CC(=O)OC7)CC[C@]65O)C4)O[C@@H]3C)O[C@@H]2C)O[C@H](C)[C@H]1O[C@@H]1O[C@H](CO)[C@@H](O)[C@H](O)[C@H]1O (stereo not given in full),-19% (active)
18,Fc1ccc(C2=NN(c3ccccc3)C(c3sc(N(CCCl)CCCl)nc3Cl)C2)cc1 (stereo not given),61.5%
19,COc1cccc2c1C(=O)c1c(O)c3c(c(O)c1C2=O)CC(O)(/C(C)=N/NC(=O)CCC(=O)N/N=C(\C)C1(O)Cc2c(O)c4c(c(O)c2C(OC2CC(N)C(O)C(C)O2)C1)C(=O)c1c(OC)cccc1C4=O)CC3OC1CC(N)C(O)C(C)O1 (stereo not given),-24.2% [5 µM] (active)
20,CCC[CH2][Sn]1([CH2]CCC)[O]C(=O)c2cccc([N+](=O)[O-])c2C(=O)[O]1,-76.3% (active)
